Over roughly 8,300 sequences, “log2 fold change of degron read counts, EGFP-low vs EGFP+ sorted cells (limma voom), compound-induced degradation” has its median near -1.1; the highest 2% begin near 3.2. This is one part of a sample in which the highest values are shown more often than they occur.
T1: CRBN, Q96SW2
T1 chain: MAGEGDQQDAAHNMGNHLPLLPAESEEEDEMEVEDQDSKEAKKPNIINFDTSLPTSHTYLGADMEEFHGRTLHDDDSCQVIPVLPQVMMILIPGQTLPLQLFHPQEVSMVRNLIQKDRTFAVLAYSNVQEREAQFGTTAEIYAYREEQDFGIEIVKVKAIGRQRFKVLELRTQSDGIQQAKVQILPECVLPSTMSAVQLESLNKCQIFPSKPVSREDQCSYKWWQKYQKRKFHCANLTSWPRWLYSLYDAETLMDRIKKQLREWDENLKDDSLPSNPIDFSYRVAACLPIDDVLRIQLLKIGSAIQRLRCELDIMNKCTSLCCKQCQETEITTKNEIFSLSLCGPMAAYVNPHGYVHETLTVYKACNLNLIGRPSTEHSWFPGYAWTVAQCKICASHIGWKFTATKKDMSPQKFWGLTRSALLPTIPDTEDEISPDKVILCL

B1: 46L_47S_49P_50I_52G_53F_54Y_55C_67L_, Q9UKT9 (peptide)
chain: LSCPICGFYCTQKGNLLRHIKL
B2: 46L_47F_49P_50I_52G_53F_54Y_55C_67L_, Q9UKT9 (peptide)
chain: LFCPICGFYCTQKGNLLRHIKL
B3: 46L_47H_49P_50I_52G_53F_54Y_55C_67L_, Q9UKT9 (peptide)
chain: LHCPICGFYCTQKGNLLRHIKL
B4: 46L_47Y_49E_50I_52G_53F_54G_55C_67L_, Q9UKT9 (peptide)
chain: LYCEICGFGCTQKGNLLRHIKL
B5: 46F_47V_49N_50Q_52G_53R_54W_55F_67L_, Q9UKT9 (peptide)
chain: FVCNQCGRWFTQKGNLLRHIKL
B6: 46F_47D_49N_50V_52G_53A_54K_55F_67L_, Q9UKT9 (peptide)
chain: FDCNVCGAKFTQKGNLLRHIKL
B7: 46L_47E_49P_50I_52G_53F_54Y_55C_67L_, Q9UKT9 (peptide)
chain: LECPICGFYCTQKGNLLRHIKL
B8: 46L_47K_49P_50I_52G_53F_54Y_55C_67L_, Q9UKT9 (peptide)
chain: LKCPICGFYCTQKGNLLRHIKL
B9: 46L_47T_49P_50I_52G_53F_54Y_55C_67L_, Q9UKT9 (peptide)
chain: LTCPICGFYCTQKGNLLRHIKL
B10: 46L_47N_49P_50I_52G_53F_54Y_55C_67L_, Q9UKT9 (peptide)
chain: LNCPICGFYCTQKGNLLRHIKL
B11: 46L_47L_49P_50I_52G_53F_54Y_55C_67L_, Q9UKT9 (peptide)
chain: LLCPICGFYCTQKGNLLRHIKL
B12: 46L_47Y_49P_50I_52G_53F_54Y_55C_67L_, Q9UKT9 (peptide)
chain: LYCPICGFYCTQKGNLLRHIKL
B13: 46F_47C_49E_50I_52G_53H_54I_55F_67L_, Q9UKT9 (peptide)
chain: FCCEICGHIFTQKGNLLRHIKL
B14: 46F_47L_49N_50Q_52G_53R_54T_55F_67L_, Q9UKT9 (peptide)
chain: FLCNQCGRTFTQKGNLLRHIKL
B15: 46F_47N_49P_50Q_52G_53A_54N_55F_67L_, Q9UKT9 (peptide)
chain: FNCPQCGANFTQKGNLLRHIKL
B16: 46F_47T_49E_50I_52G_53A_54Y_55F_67L_, Q9UKT9 (peptide)
chain: FTCEICGAYFTQKGNLLRHIKL
B17: 46F_47I_49N_50I_52G_53A_54T_55F_67L_, Q9UKT9 (peptide)
chain: FICNICGATFTQKGNLLRHIKL
B18: 46F_47V_49N_50I_52G_53A_54Q_55F_67L_, Q9UKT9 (peptide)
chain: FVCNICGAQFTQKGNLLRHIKL
B19: 46F_47W_49N_50I_52G_53A_54Q_55F_67L_, Q9UKT9 (peptide)
chain: FWCNICGAQFTQKGNLLRHIKL
B20: 46F_47Q_49N_50I_52G_53A_54Q_55F_67L_, Q9UKT9 (peptide)
chain: FQCNICGAQFTQKGNLLRHIKL
B21: 46F_47A_49N_50I_52G_53A_54Q_55F_67L_, Q9UKT9 (peptide)
chain: FACNICGAQFTQKGNLLRHIKL
B22: 46F_47Y_49N_50I_52G_53A_54Q_55F_67L_, Q9UKT9 (peptide)
chain: FYCNICGAQFTQKGNLLRHIKL
B23: 46F_47R_49N_50I_52G_53A_54Q_55F_67L_, Q9UKT9 (peptide)
chain: FRCNICGAQFTQKGNLLRHIKL
B24: 46L_47R_49E_50I_52G_53F_54F_55C_67L_, Q9UKT9 (peptide)
chain: LRCEICGFFCTQKGNLLRHIKL
B25: 46F_47S_49N_50Q_52G_53H_54K_55F_67L_, Q9UKT9 (peptide)
chain: FSCNQCGHKFTQKGNLLRHIKL
B26: 46F_47A_49E_50Q_52G_53A_54Y_55F_67L_, Q9UKT9 (peptide)
chain: FACEQCGAYFTQKGNLLRHIKL
B27: 46F_47C_49N_50Q_52G_53H_54D_55F_67L_, Q9UKT9 (peptide)
chain: FCCNQCGHDFTQKGNLLRHIKL
B28: 46F_47D_49N_50Q_52G_53R_54C_55F_67L_, Q9UKT9 (peptide)
chain: FDCNQCGRCFTQKGNLLRHIKL

Biological target: T1, CRBN, Q96SW2
Assay: log2 fold change of degron read counts, EGFP-low vs EGFP+ sorted cells (limma voom), compound-induced degradation; higher = more compound-induced degradation of the degron-EGFP fusion; degrons are variants of IKZF1/3 zinc finger 2; compound dose not given here
Settings: Jurkat, 18 h
Method: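 Pooled library of 8380 IKZF3 ZF2 degron mutants (positions 146-167 varied within the IKZF3 130-189 degron; only the varied core is printed, flanks not printed) fused to EGFP with IRES-mCherry, lentivirally expressed in Jurkat cells. mCherry+ cells were treated with one IMiD compound for 18 h (dose not stated) and FACS-sorted into EGFP-low and EGFP+ populations. Degron sequences were counted by NGS, and log2FC (EGFP-low vs EGFP+) was estimated by limma voom over 3 biological replicates.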

[1] = compound: compound 19 (5-tert-butyl-thalidomide)
[2] = compound: compound 22 (5-morpholino-thalidomide)
[3] = compound: compound 33 (diphenyl IMiD analogue)
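Also: pooled lentiviral library of zinc finger degron-EGFP fusions in mCherry-positive Jurkat cells, FACS-sorted after compound exposure, with degron abundance counted by next-generation sequencing.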

Row | Sequence | log2 fold change of degron read counts [1] | log2 fold change of degron read counts [2] | log2 fold change of degron read counts [3] | log2 fold change of degron read counts (compound: thalidomide)
1 | B1 | 2.68 | 2.68 | 2.92 | 2.93
2 | B2 | 2.88 | 2.73 | 2.34 | 1.76
3 | B3 | 2.56 | 2.82 | 2.85 | 2.7
4 | B4 | 2.73 | 2.15 | 1.33 | 0.286
5 | B5 | -2.52 | -2.06 | -2.42 | -1.9
6 | B6 | -1.36 | -2.41 | -2.78 | -0.891
7 | B7 | 0.407 | 0.1 | 2.47 | 3.34
8 | B8 | -0.431 | -0.605 | -1.14 | 0.828
9 | B9 | 1.69 | 2.58 | 2.93 | 3.24
10 | B10 | 1.76 | 1.72 | 1.52 | 2.04
11 | B11 | 0.305 | 0.574 | 1.63 | 1.96
12 | B12 | 3.22 | 3.11 | 2.72 | 1.82
13 | B13 | -2.19 | -2.44 | -1.42 | -1.61
14 | B14 | -2.4 | -2.94 | -3.37 | -2.18
15 | B15 | -1.43 | -2.18 | -1.52 | -2.31
16 | B16 | 0.598 | 1.53 | 2.02 | 2.85
17 | B17 | -1.79 | 0.00658 | 1.15 | 1.1
18 | B18 | -0.604 | 1.47 | 2.69 | 1.92
19 | B19 | 2.02 | 3.59 | 1.86 | 0.626
20 | B20 | -0.94 | 1.3 | 1.62 | 3.28
21 | B21 | 2.04 | 1.62 | 0.179 | -0.104
22 | B22 | 2.24 | 3.15 | 1.75 | 0.339
23 | B23 | -1.02 | -0.868 | -0.156 | 0.111
24 | B24 | -0.285 | -0.446 | 0.954 | 1.12
25 | B25 | -2.24 | -2.55 | -2.41 | -2.6
26 | B26 | -0.764 | -2.44 | -1.5 | -1.62
27 | B27 | -2.95 | -3.42 | -3.04 | -2.8
28 | B28 | -2.4 | -2.73 | -2.2 | -1.93

— the supplement of paper PMC12645437, “Orthogonal IMiD-Degron Pairs Induce Selective Protein Degradation in Cells” (ACS Chemical Biology, 2025)
